# Experimental data: PubChem BioAssay AID2315 (National Center for Advancing Translational Sciences (NCATS), 2010)
# The campaign covered roughly 290,000 compounds. About 27,000 (9.3%) were called active. This excerpt belongs to a sample that is enriched for actives. A number with no mark means an inactive call. No stated cut-off is given here; in the data, active means inhibition mostly above about 28% (no sharp cut-off); inactive means mostly below about 43%.
# Assay: A qHTS for Small Molecule Inhibitors of Shiga Toxin; further: 0% is about no effect
# Conditions: Vero cells, Shiga toxin protein synthesis inhibition reporter; at 38.7 µM, active compounds read high
row,Structure (SMILES),inhibition
1,COc1ccc(OC)c(NC(=O)c2ccc3c(c2)C(=O)N(c2ccc(OC(C)=O)cc2)C3=O)c1,-4.38%
2,C/C(=C\c1ccccc1)C1NC(=O)c2c(sc3c2CCCC3)N1 (stereo not given),34.2%
3,Cn1nnnc1SCC(=O)Nc1nc2ccccc2s1,25.2%
4,Cc1ccc(-c2nc(COC(=O)c3c(C)noc3C)cs2)cc1,104% (active)
5,Cc1cc(C)c(SCCc2ccncc2)c(C)c1,-4.14%
6,COc1ccc(C(=O)Nc2ccc(C(=O)NCC3CCCO3)cc2)c(OC)c1OC (stereo not given),-2.17%
7,CC(=O)c1ccc(N2CCN(S(=O)(=O)c3ccc4c(c3)CC(=O)N4C)CC2)cc1,54.4% (active)
8,Cc1cc(C)cc(NC(=O)NC2CCCCCCC2)c1,14.2%
9,CCC(CC)NC(=O)CSc1nnc(-c2c[nH]c3ccccc23)o1,-14.4%
10,Cc1ccc(S(=O)(=O)c2c[nH]c3ccc(C)cc3c2=O)cc1,-5.73%
11,Cc1cc(C)cc(NS(=O)(=O)c2ccc(F)cc2)c1,8.8%
12,Cc1nc2sc3c(c2c(=O)n1NC(=O)CCl)CCCC3,-6.21%
13,COC(=O)c1cn(C(=O)c2ccc(Cl)cc2)c2ccccc12,10.5%
14,C/C(CC(=O)Nc1ccc(N(C)C)cc1)=N\NC(=O)c1ccccc1F,121% (active)
15,Cn1c(Cc2cccs2)nnc1SCC(=O)Nc1ccccc1,-7.01%
16,CCOc1ccc2nc(Cl)c(C3CC(c4ccccc4)=NN3C(=O)c3cccs3)cc2c1 (stereo not given),-5.57%
17,O=S(=O)(/N=C(/Nc1ccccn1)c1ccccc1)c1ccc(Cl)cc1,14.8%
18,O=C(NC1CCCC1)C1CC(=O)N(c2ccc(F)cc2)C1 (stereo not given),-11.9%
19,Cc1cc(O)cc(O)c1C(=O)Cc1cnn(-c2ccccc2)c1,52.3%
20,COc1ccc(C(CNC(=O)c2cc3c(s2)CCCC3)N2CCOCC2)cc1 (stereo not given),-16.3%
21,O=C(COC(=O)CCc1c[nH]c(=O)[nH]1)Nc1ccccc1Cl,-3.38%
22,O=C(Oc1ccc(C(=S)N2CCOCC2)cc1)c1ccc(F)cc1,-4.36%
23,Cc1cccc(C(=O)OCC(=O)Nc2ccc(F)cc2)c1,27.4%
24,CCSc1nsc(NC(=O)Nc2ccccc2OC)n1,27.4% (active)
25,O=C(CC1CCCCC1)NCc1ccc(F)cc1,61.1% (active)

row,Structure (SMILES),inhibition
1,O=C(Nc1cc(C(=O)Nc2ccc(S(=O)(=O)O)cc2)cc(C(=O)Nc2ccc(S(=O)(=O)O)cc2)c1)Nc1cc(C(=O)Nc2ccc(S(=O)(=O)O)cc2)cc(C(=O)Nc2ccc(S(=O)(=O)O)cc2)c1,-5.01%
2,Cc1ccc(NC(=O)[C@H](Cc2ccccc2)NC(=O)C2CCNCC2)cc1,-0.595%
3,N#Cc1cccc(CN2CCC(=O)N(CCO)CC2)c1,2.03%
4,Cc1cc(SCC(=O)c2ccccc2)nc(SCC(=O)c2ccccc2)n1,51.3%
5,O=C(CCSc1ccccc1)N1CCN(c2ccccc2F)CC1,95.5% (active)
6,CSc1nnc2ccc(-c3ccc(C)cc3)nn12,5.52%
7,COc1cc(OC)c(C(=O)NC2CC(C)(C)NC(C)(C)C2)cc1OC,-5.21%
8,CCOC(=O)c1cccc(NS(=O)(=O)c2c(C(=O)N3CCCCCC3)c(C)n(C)c2C)c1,-9.67%
9,COc1ccc2oc(C(=O)NCc3ccco3)c(C)c2c1,57% (active)
10,COc1ccccc1Nc1nc(N)nc(CSC(=S)N2CCOCC2)n1,68.3%
11,COC(=O)C1=CN(c2ccc(F)c(F)c2)C=C(C(=O)OC)C1c1ccc([N+](=O)[O-])cc1,3.77%
12,c1cnc(N2CCN(c3ccc4ccccc4n3)CC2)nc1,71.6% (active)
13,CCC1C(=O)NCCN1C(=O)c1ccc2nc(Cc3ccc(OC)cc3)oc2c1 (stereo not given),3.17%
14,CN(C)/C=C(/C(=O)c1ccc(F)cc1)S(=O)(=O)c1ccc(F)cc1,58.3%
15,O=C(CN1CCc2cc3c(cc2C1)OCCCO3)Nc1ccccc1,18.6%
16,CN(C)S(=O)(=O)c1ccc2oc(SCC(=O)Nc3ccccc3F)nc2c1,113% (active)
17,O=C(COc1ccc(Cl)cc1)NCCSc1ccccc1,-8.84%
18,COc1cc(OC)cc(C(=O)Nc2nnc(SCC(=O)NCC3CCCO3)s2)c1 (stereo not given),4.36%
19,Cc1ccc(SCCC(=O)NC(C(C)C)C(C)C)cc1,-4.72%
20,O=C1CCN(Cc2ccc([N+](=O)[O-])cc2)CCN1[C@H](CO)Cc1ccccc1,-0.762%
21,COc1ccc(N2CCN(C3CC(=O)N(c4ccc5c(c4)OCCO5)C3=O)CC2)cc1 (stereo not given),-9.64%
22,Cc1ccc(-c2csc(-c3cc(C)on3)n2)cc1,43% (active)
23,COc1ccc(-c2onc3ccc(C(C)=O)cc23)cc1,-4.4%
24,C/C(=N\NC(=O)c1ccccc1F)c1ccccn1,61.3% (active)
25,O=S(=O)(Cc1cc(Cl)nc(-c2cccnc2)n1)c1ccccc1,40.3%

row,Structure (SMILES),inhibition
1,N/C(=N\OC(=O)COc1ccc([N+](=O)[O-])cc1)c1ccc(Br)cc1,2.73%
2,Fc1ccccc1N=C1Nc2cccc3cccc1c23,59% (active)
3,O=C(Nc1ccc(N2CCOCC2)nc1)c1c(F)cccc1F,55.5% (active)
4,COC(=O)c1cc(NC(=O)c2ccco2)ccc1N1CCOCC1,-9.27%
5,COc1ccc(CNC(=O)c2cc(=O)c3c(C)cc(C)cc3o2)cc1,-1.33%
6,COc1ccc2cc(C(=O)O)n(CC(=O)c3ccccc3)c2c1,-10.5%
7,Cc1c(C(=O)N/N=C/c2ccccc2)[nH]c2c([N+](=O)[O-])cccc12,-9.32%
8,O=C(Nc1ccc(Cl)cc1)Nc1nnc(/C=C/c2ccccc2)s1,-5.24%
9,CCC1=Nc2cc(C(=O)NCCCN3CCOCC3)ccc2Sc2ccc(Br)cc21,-9.37%
10,O=C(NCCc1ccccc1)c1ccc(OCCOc2ccccc2)cc1,-1.89%
11,O=C(CSc1nnc(-c2cccnc2)n1CCc1ccccc1)NCc1ccccc1,9.64%
12,CCOc1ccc(N(C)Cc2cc(=O)oc3ccc(OC)cc23)cc1,-26.5%
13,Cc1nc(-c2ccccc2)sc1C(=O)/C=C/N(C)C,127% (active)
14,O=C(CNc1cccc(S(=O)(=O)N2CCCCC2)c1)Nc1ccccc1F,-9.02%
15,Cc1cc(S(=O)(=O)c2cc3ccc(O)c(C)c3oc2=O)ccc1F,23.1%
16,Cc1ccc2nc(N(CCN(C)C)C(=O)C3=COCCO3)sc2c1,6.59%
17,COc1ccc(S(=O)(=O)N2CCN(C(=O)N(C)C)C2C)cc1 (stereo not given),-15.4%
18,O=C(c1cccc(Cl)c1)N1CCN(Cc2ccccc2)CC1,-19.8%
19,COc1ccc(/C=N/Nc2cc(N3CCOCC3)nc(C)n2)c(OC)c1,6.01%
20,CCS(=O)(=O)Nc1ccc(C(=O)NCCSc2ccccc2)cc1,79.2% (active)
21,Cc1cccc(N=Nc2c(C)[nH]n(-c3ccccc3)c2=O)c1,-4.8%
22,O=C(c1ccncc1)N1CCN(c2ccc3ccccc3n2)CC1,-6.23%
23,Cc1cccc(NC(=S)N2CCCC(c3nc4ccccc4[nH]3)C2)c1 (stereo not given),-11.2%
24,CC(NC(=O)c1cc(=O)[nH]c2ccccc12)c1ccc(F)cc1F (stereo not given),9.23%
25,COc1ccc(C(=O)NCCn2nc(C)cc2C)cc1OC1CCN(C(C)=O)CC1,-11.5%

row,Structure (SMILES),inhibition
1,COc1cccc2sc(NNC(=O)c3nc4ccccc4s3)nc12,19.2%
2,Cc1cc(C)cc(NC(=O)NCc2ccccn2)c1,-1.91%
3,CCOc1ccc(N(C)S(=O)(=O)c2cnc[nH]2)cc1,10.4%
4,CCc1c(O)nc(SCC(=O)N2CCCCC2)n(-c2ccccc2C)c1=O,13%
5,CCS(=O)(=O)N1Cc2ccccc2CC1C(=O)Nc1ccc(OC)cc1OC (stereo not given),24.9%
6,COc1ccc(-c2ccc(CCC(=O)O)n2-c2ccc(O)cc2)cc1,4.87%
7,Cc1ccccc1C(=O)N1CCC(C(=O)Oc2ccc(C#N)cc2)CC1,-13.3%
8,C=CCOC(=O)C(=C)C,-5.85%
9,COc1cccc(NC(=O)CCNS(=O)(=O)c2ccc3c(c2)oc(=O)n3C)c1,14.5%
10,CCN(CC(=O)NCC(=O)Nc1cccc(C)c1C)Cc1ccccc1,-9.33%
11,COc1ccc(NC(=S)N2N=CCC2c2ccccc2)cc1 (stereo not given),88.7% (active)
12,Cc1ccc2c(c1)NCC(C(=O)NC1CCC(C)CC1)O2 (stereo not given),64.8% (active)
13,NC(=O)CN1CCCC1c1ccc2c(c1)OCCO2 (stereo not given),-2.56%
14,COc1ccc2c(c1)C=CC1(O2)N(CCO)c2ccccc2C1(C)C (stereo not given),40.8% (active)
15,O=C(NCC1CCCO1)c1ccc2ccccc2n1 (stereo not given),69.8% (active)
16,CCOCc1nnc(NC(=O)CCS(=O)(=O)Cc2ccccc2)s1,-3.13%
17,Cc1cc(S(=O)(=O)NCC(C)C)ccc1OCC(=O)NC1CC1,-1.92%
18,CC(=O)Nc1cc2ccc(OC(C)=O)cc2oc1=O,-11.8%
19,Cc1ccc(-c2ccc(/C=C(\C#N)C(N)=S)o2)c([N+](=O)[O-])c1,19.2% (active)
20,COc1ccc(C(=O)NC(=S)Nc2ccc(N3CCCC3)cc2)cc1OC,11.5%
21,Cc1cc(C)cc(C(=O)NCCN2CCOCC2)c1,-7.36%
22,COc1ccc(C(=O)NC2CC2)cc1OC1CCN(Cc2cnn(C)c2)CC1,14.2%
23,Cc1ccc(CSc2nc(-c3ccccc3)c(C#N)c(=O)[nH]2)cc1,22.6%
24,O=C(N/N=C/c1c[nH]c2ccccc12)c1cc2ccccc2o1,51.6% (active)
25,COc1ccc(Cn2c(=S)[nH]c3cc(C(=O)NCCCN4CCOCC4)ccc3c2=O)cc1,18.7%
